From the supplement of paper PMC7156485

Columns and labels:
Settings in all cases: concentration: 10 µM; 24 h
[1] = tested on: HCC1569; assay: cell number relative to DMSO (% of DMSO); higher = more cells (less growth inhibition / toxicity)
In short: (§1)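 Compounds were applied at 10 µM for 24 h at 37 °C, in triplicate, to HCC1569 and TDF cells. The cells were then fixed and stained for H1.0, and nuclei were counterstained with DAPI. Nuclear H1.0 intensity or cell number is reported relative to the plate control as a percent, taking the median of replicates. Smoothing for positional effects was applied to HCC1569 values only.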

[2] = tested on: TDF; assay: as above
In short: as §1

[3] = tested on: TDF; assay: H1.0 immunofluorescence intensity relative to DMSO (% of DMSO); higher = stronger H1.0 induction, active = 120 or more
In short: as §1

[4] = tested on: HCC1569; assay: H1.0 immunofluorescence intensity relative to DMSO (% of DMSO); higher = stronger H1.0 induction, active = 140 or more
In short: as §1
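Wherever H1.0 immunofluorescence intensity relative to DMSO is given: TDF is a line of transformed human dermal fibroblasts of mesenchymal origin.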
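Wherever cell number relative to DMSO is given: TDF denotes transformed human dermal fibroblasts of mesenchymal origin.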

**Q.** With `CN1CCCC1CCOC(C)(c1ccccc1)c1ccc(Cl)cc1` (stereo not drawn) [Clemastine] as the compound, how does the cell number [1] read?
**A.** 99.4

**Q.** What about the cell number [2] of the same compound?
**A.** 97.3

**Q.** And the H1.0 immunofluorescence intensity [3]?
**A.** 102 (inactive)

**Q.** And the H1.0 immunofluorescence intensity [4]?
**A.** 112 (inactive)

**Q.** Which results are given for `O=C(O)Cc1sc(-c2ccccc2)nc1-c1ccc(Cl)cc1` [Fentiazac]?
**A.** cell number [1]: 91.8; cell number [2]: 107; H1.0 immunofluorescence intensity [3]: 89.6 (inactive); H1.0 immunofluorescence intensity [4]: 116 (inactive)

**Q.** Which results are given for `CCCCCC=CCC(O)C=CC=CC=CC(O)CCCC(=O)O` (stereo not drawn) [Leukotriene B4]?
**A.** cell number [1]: 105; cell number [2]: 98.8; H1.0 immunofluorescence intensity [3]: 93.3 (inactive); H1.0 immunofluorescence intensity [4]: 102 (inactive)

**Q.** Which cell number [1] does the source give for `COc1cccc(-c2cn(-c3ccc(CCN4CCC(O)CC4)cc3)c3ncnc(N)c23)c1` here?
**A.** 45.9

**Q.** And the cell number [2]?
**A.** 53.9

**Q.** And the H1.0 immunofluorescence intensity [3]?
**A.** 127 (active)

**Q.** What about the H1.0 immunofluorescence intensity [4] of the same compound?
**A.** 177 (active)

**Q.** `O=C1CCC(N2C(=O)c3ccccc3C2=O)C(=O)N1` (stereo not drawn) [Thalidomide] was tested. Which cell number [1] did it give?
**A.** 101

**Q.** And the cell number [2]?
**A.** 102

**Q.** And the H1.0 immunofluorescence intensity [3]?
**A.** 97.1 (inactive)

**Q.** What about the H1.0 immunofluorescence intensity [4] of the same compound?
**A.** 96.7 (inactive)

**Q.** With `CC(C)CC(NC(=O)C(COC(C)(C)C)NC(=O)C(Cc1ccc(O)cc1)NC(=O)C(CO)NC(=O)C(Cc1c[nH]c2ccccc12)NC(=O)C(Cc1cnc[nH]1)NC(=O)C1CCC(=O)N1)C(=O)NC(CCCN=C(N)N)C(=O)N1CCCC1C(=O)NNC(N)=O` (stereo not drawn) [Goserelin] as the compound, how does the cell number [1] read?
**A.** 100

**Q.** And the cell number [2]?
**A.** 105

**Q.** And the H1.0 immunofluorescence intensity [3]?
**A.** 94.5 (inactive)

**Q.** And the H1.0 immunofluorescence intensity [4]?
**A.** 103 (inactive)

**Q.** How did the cell number [1] turn out when `CN1CCN(CC(=O)N2c3ccccc3C(=O)Nc3cccnc32)CC1.Cl.Cl` [Pirenzepine dihydrochloride] was run?
**A.** 107

**Q.** What about the cell number [2] of the same compound?
**A.** 121

**Q.** And the H1.0 immunofluorescence intensity [3]?
**A.** 97.4 (inactive)

**Q.** What about the H1.0 immunofluorescence intensity [4] of the same compound?
**A.** 95.9 (inactive)

**Q.** With `Clc1ccccc1C(c1ccccc1)(c1ccccc1)n1ccnc1` [Clotrimazole] as the compound, how does the cell number [1] read?
**A.** 75.1

**Q.** And the cell number [2]?
**A.** 69.1

**Q.** And the H1.0 immunofluorescence intensity [3]?
**A.** 104 (inactive)

**Q.** What about the H1.0 immunofluorescence intensity [4] of the same compound?
**A.** 108 (inactive)

**Q.** With `CS(=O)(=O)O.N=C(N)SCCc1ccc(OCc2ccc([N+](=O)[O-])cc2)cc1` as the compound, how does the cell number [1] read?
**A.** 88.6

**Q.** And the cell number [2]?
**A.** 78.2

**Q.** What about the H1.0 immunofluorescence intensity [3] of the same compound?
**A.** 125 (active)

**Q.** And the H1.0 immunofluorescence intensity [4]?
**A.** 158 (active)

**Q.** For `CC(=O)C1=C(O)C=C2Oc3c(C(C)=O)c(O)c(C)c(O)c3C2(C)C1=O` (single isomer, unassigned; (+)) [(+)-Usnic acid], which cell number [1] is on record?
**A.** 100

**Q.** And the cell number [2]?
**A.** 109

**Q.** What about the H1.0 immunofluorescence intensity [3] of the same compound?
**A.** 96.7 (inactive)

**Q.** What about the H1.0 immunofluorescence intensity [4] of the same compound?
**A.** 91.2 (inactive)

**Q.** What does the source list for `CN1CCN(CC(=O)N2c3ccccc3C(=O)Nc3cccnc32)CC1.Cl.Cl` [Pirenzepine.2HCl]?
**A.** cell number [1]: 101; cell number [2]: 106; H1.0 immunofluorescence intensity [3]: 90.5 (inactive); H1.0 immunofluorescence intensity [4]: 106 (inactive)

**Q.** How did the cell number [1] turn out when `CCCCC=CCCCCCCCCC(=O)O` [10(Z)-Pentadecenoic acid] was run?
**A.** 101

**Q.** And the cell number [2]?
**A.** 102

**Q.** What about the H1.0 immunofluorescence intensity [3] of the same compound?
**A.** 103 (inactive)

**Q.** What about the H1.0 immunofluorescence intensity [4] of the same compound?
**A.** 104 (inactive)
